This is a sample that favours compounds with a hit; in the whole collection about 3.8% have one here.
hERG WT inh: KCNH2 (human, wildtype) channel inhibition; AID 720551; U2OS, BacMam KCNH2, thallium flux FluxOr; hits give low values; Q12809; actives 0.37% (n = 340,000); activity change, % at 1.84 µM;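 active means maximum activity change below -70%; inconclusive means maximum activity change between -70% and -50%; inactive means maximum activity change above -50%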
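U2OS cells were transduced with wild-type KCNH2 virus (2.03 x 10^8 / mL) for 4 h at room temperature, then cultured overnight at 37 C. Thallium flux was read with FluxOr dye. Rate constants were normalized to DMSO controls.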
VDR inhibitor: blocks the human vitamin D receptor. AID 504847. actives 0.93% (n = 400,000). VDR-SRC2-3 peptide fluorescence polarization, 2 h. Potency, µM, actives largely listed as inhibitors. P11473
Target sequence (P11473 whole entry, looked up): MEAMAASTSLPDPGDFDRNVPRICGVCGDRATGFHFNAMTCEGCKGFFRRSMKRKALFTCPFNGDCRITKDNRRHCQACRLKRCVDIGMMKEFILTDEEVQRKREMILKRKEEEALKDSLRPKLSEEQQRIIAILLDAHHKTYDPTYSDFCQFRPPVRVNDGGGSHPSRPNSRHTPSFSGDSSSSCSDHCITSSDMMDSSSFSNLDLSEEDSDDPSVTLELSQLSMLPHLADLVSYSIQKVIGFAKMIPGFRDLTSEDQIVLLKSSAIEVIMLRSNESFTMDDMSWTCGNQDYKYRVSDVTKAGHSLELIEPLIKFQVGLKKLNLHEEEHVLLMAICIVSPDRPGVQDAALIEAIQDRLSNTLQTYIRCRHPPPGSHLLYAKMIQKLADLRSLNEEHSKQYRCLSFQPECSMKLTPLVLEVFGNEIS
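Compounds are added to VDR with labelled SRC2-3 coactivator peptide and held 2 h at room temperature. Inhibition of the VDR–peptide interaction is then read as a change in fluorescence polarization.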
PLK1 PBD block: PLK1 (human) polo-box domain binding inhibition. P53350. Plk1 PBD binding of FITC phosphopeptide, fluorescence polarization. Potency, µM, usual class: inhibitors. actives 2.8% (n = 360,000). AID 720504; further: series mostly up to about 57 µM; nearly all actives have a fitted effect of over 65% in size
CBFb RUNX1 block: blocks binding between human CBF-beta and RUNX1. Potency, µM (series often up to 59.8 µM), actives largely listed as inhibitors. AlphaScreen CBFb-His/RUNX1-biotin binding, biochemical. 230,000 tested, under 10 active. Q01196+Q13951. AID 1477
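Interaction loss through any mechanism counts as activity. Pre-formed complex of His-CBF-beta and biotin-RUNX1 (30 nM apiece) is incubated with compound 15 min, then with 50 ng nickel and 50 ng streptavidin beads for 90 min before AlphaScreen detection.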
MBNL1-CUG inh: inhibitors of human MBNL1 binding to CUG repeat RNA; Q9NR56; TR-FRET MBNL1-His/biotin-(CUG)12 binding, 665/545 ratio; Potency, µM (highest dose often 57.5 µM), most hits filed as inhibitors; actives 0.036% (n = 280,000); AID 2675; active means well fitted inhibition curve with a large enough effect in the signal ratio, with a control signal flat, not every such curve was filed as active; inconclusive means small, poorly fitted or top-dose-only effect, or effect the other way, or a change in a side signal; inactive means no such curve, though single readings can be large or run the other way; the % refers to the signal ratio
Target sequence (Q9NR56 whole entry, looked up): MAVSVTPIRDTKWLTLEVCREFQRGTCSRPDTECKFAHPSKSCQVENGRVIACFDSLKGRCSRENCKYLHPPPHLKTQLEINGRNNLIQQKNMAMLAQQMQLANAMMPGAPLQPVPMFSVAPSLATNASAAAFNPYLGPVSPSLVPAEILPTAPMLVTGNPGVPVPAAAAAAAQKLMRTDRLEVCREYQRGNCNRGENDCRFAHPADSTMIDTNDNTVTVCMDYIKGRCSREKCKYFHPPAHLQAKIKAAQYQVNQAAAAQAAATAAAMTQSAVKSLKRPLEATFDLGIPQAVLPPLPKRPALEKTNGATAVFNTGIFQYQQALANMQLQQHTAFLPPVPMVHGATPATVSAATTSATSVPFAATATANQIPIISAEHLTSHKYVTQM
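Ratiometric TR-FRET (665 over 545 nm, excitation 340 nm) tracks disruption of MBNL1-His/biotin-(CUG)12 complex after 60 min at room temperature, with compounds at 92 nM to 58 uM final.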
KCNH2 3.1 block: KCNH2 3.1 (human) potassium channel inhibition; U2OS KCNH2 3.1, thallium flux FluxOr; hits give low values; activity change, % (tested at about 1.8 µM); actives 0.95% (n = 340,000); AID 720553;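 active means maximum activity change below -70%; inconclusive means maximum activity change from -70% to -50%; inactive means maximum activity change above -50%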;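 further: thallium influx rate constant from kinetic fluorescence after stimulation buffer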
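Thallium flux read-out: FluxOr dye with Red40 quencher in HBSS/HEPES, 45 min at RT. Rate constants from kinetic reads were normalized to positive and negative DMSO controls. Cells: U2OS virally expressing the 3.1 isoform.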
Of the large screens only hits and unclear results are named; the others gave an inactive call. Unless noted, the call rests on the fitted dose curve; in most records, active means well fitted curve in the direction sought with a large enough effect; inconclusive means small, poorly fitted or top-dose-only effect, or another doubt; inactive means no such curve, though single readings can be large; an effect the other way counts as inactive or inconclusive.

CCc1ccc(CNC(=O)C(C)n2ccc3cc(S(=O)(=O)N4CCCCCC4)ccc32)cc1 (centres undefined)	none (no result: hERG WT inh, PLK1 PBD block, CBFb RUNX1 block, MBNL1-CUG inh, KCNH2 3.1 block)
CCOc1ccc(CCNC(=O)c2cccs2)cc1OCC	KCNH2 3.1 block -86.3 (no result: CBFb RUNX1 block)
Cc1ccc(/C=C2/C(=O)c3ccc(C(=O)O)cc3C2=O)o1	PLK1 PBD block 24µM, CBFb RUNX1 block inconclusive, MBNL1-CUG inh inconclusive
O=C(CNC(=O)c1ccco1)N=Nc1c(O)n(CCc2ccccc2)c2ccccc12	MBNL1-CUG inh inconclusive
O=c1[nH]c(SCc2ccccc2)ncc1S(=O)(=O)c1ccccc1	none (no result: hERG WT inh, PLK1 PBD block, CBFb RUNX1 block, MBNL1-CUG inh, KCNH2 3.1 block)
COc1ccc2cc(Br)ccc2c1CC(=O)NC1CC(C)(C)NC(C)(C)C1	hERG WT inh -123, MBNL1-CUG inh inconclusive
Cc1ccc(S(=O)(=O)C2(C(=O)Nc3ccc(Cl)c(C(F)(F)F)c3)CC2)cc1	none (no result: hERG WT inh, PLK1 PBD block, CBFb RUNX1 block, MBNL1-CUG inh, KCNH2 3.1 block)
COc1cccc(-c2ccc3nnc(SCC(=O)N4CCCC4)n3n2)c1	none (no result: CBFb RUNX1 block, MBNL1-CUG inh)
Nc1ncnc2c1nc(Sc1ccc(Cl)cc1)n2[C@H]1O[C@@H]2COP(=O)(O)O[C@H]2[C@@H]1O	none (no result: hERG WT inh, VDR inhibitor, PLK1 PBD block, MBNL1-CUG inh, KCNH2 3.1 block)
CCCN1CNc2c(c(=O)[nH]c(=S)n2CCc2cccc(C)c2C)C1	none (no result: hERG WT inh, PLK1 PBD block, CBFb RUNX1 block, MBNL1-CUG inh, KCNH2 3.1 block)
Nc1nc2c(s1)CCc1ccccc1-2	VDR inhibitor inconclusive, PLK1 PBD block inconclusive (no result: CBFb RUNX1 block)
Cc1ccc(S(=O)(=O)n2cccc2/C=C/[N+](=O)[O-])cc1	PLK1 PBD block 7.5µM (no result: VDR inhibitor, CBFb RUNX1 block, MBNL1-CUG inh)
O=C(Nc1ccc2c(c1)CCC2)c1cnn2c1NC(c1ccco1)CC2C(F)(F)F (centres undefined)	PLK1 PBD block 26.7µM
COc1ccc(Nc2nc(-c3ccc4c(c3)NC(=O)CO4)cs2)cc1	PLK1 PBD block inconclusive
COc1ccc(C=CC(=O)c2ccc(OC)c(OC)c2)cc1O	none (no result: VDR inhibitor, CBFb RUNX1 block, MBNL1-CUG inh)
COc1ccc(CNC(=O)c2ccc(CN3C(=O)C(C)=C(c4ccc(C)cc4)S3(=O)=O)cc2)cc1	none (no result: hERG WT inh, PLK1 PBD block, CBFb RUNX1 block, MBNL1-CUG inh, KCNH2 3.1 block)
COc1cc(OC)cc(C(=O)NCc2ccc3c(c2)CCN3C(=O)c2ccccc2)c1	none (no result: hERG WT inh, PLK1 PBD block, CBFb RUNX1 block, MBNL1-CUG inh, KCNH2 3.1 block)
CNC(=O)Oc1ccc2c(c1)C1(C)CCN(C)C1N2C (centres undefined)	none (no result: hERG WT inh, VDR inhibitor, PLK1 PBD block, MBNL1-CUG inh, KCNH2 3.1 block)
O=c1[nH]c2cc(Cl)c(O)cc2o1	none (no result: hERG WT inh, PLK1 PBD block, MBNL1-CUG inh, KCNH2 3.1 block)
O=C(c1ccco1)N1CCCN(C(=O)c2ccco2)CC1	VDR inhibitor inconclusive, PLK1 PBD block 19µM
N#CCCCS(=O)(=O)c1nnnn1-c1ccc(F)cc1Br	VDR inhibitor 45µM (no result: hERG WT inh, PLK1 PBD block, MBNL1-CUG inh, KCNH2 3.1 block)
O=C(Nc1ccc2c(c1)OC1(CCCC1)O2)C1CC1	PLK1 PBD block 27µM
Clc1ccc(CCNC(c2ccc(Cl)cc2)c2nnc(-c3ccccc3)o2)cc1 (centres undefined)	none (no result: hERG WT inh, PLK1 PBD block, CBFb RUNX1 block, MBNL1-CUG inh, KCNH2 3.1 block)
COc1ccc2c(c1)OC[C@H]1[C@H]2N2C(=O)CN(Cc3ccc(C)cc3)C(=O)[C@@]2(C)[C@H]1c1ccccc1	KCNH2 3.1 block -89 (no result: CBFb RUNX1 block, MBNL1-CUG inh)
COc1ccc(C(=O)NC2CC2)cc1OC1CCN(Cc2ccccc2F)CC1	none (no result: CBFb RUNX1 block)
CN(C)C1C(=O)C(C(N)=O)=C(O)[C@@]2(O)C(=O)C3=C(O)c4c(O)ccc(Cl)c4[C@@H](O)C3C[C@@H]12 (some centres undefined)	MBNL1-CUG inh inconclusive (no result: hERG WT inh, VDR inhibitor, PLK1 PBD block, KCNH2 3.1 block)
COc1ccccc1N(CC(=O)NCc1ccco1)S(=O)(=O)c1ccc(C)cc1	PLK1 PBD block 27µM (no result: CBFb RUNX1 block)
Cc1ccc(N2C(=O)c3cccc4c([N+](=O)[O-])ccc(c34)C2=O)c2cccnc12	KCNH2 3.1 block -98
Cc1ccc(S(=O)(=O)c2nnn3c2nc(NCc2ccc4c(c2)OCO4)c2sccc23)cc1C	none (no result: hERG WT inh, PLK1 PBD block, CBFb RUNX1 block, MBNL1-CUG inh, KCNH2 3.1 block)
CCn1c(C)nc2cc(C(=O)NNC(=O)c3ccc(Cl)nc3)ccc21	none
CCCCN(C(=O)c1ccc(Cl)cc1)C1CC2CCC(C1)N2C (centres undefined)	KCNH2 3.1 block -81.6
COc1cccc(Cn2c(CNS(=O)(=O)c3ccc(C(C)(C)C)cc3)nc3cccnc32)c1	none (no result: hERG WT inh, PLK1 PBD block, CBFb RUNX1 block, MBNL1-CUG inh, KCNH2 3.1 block)
O=[N+]([O-])c1cc(Cl)ccc1Sc1ccccn1	MBNL1-CUG inh inconclusive
CCOC(=O)Cn1c(=O)cc(C)c2ccccc21	VDR inhibitor inconclusive, PLK1 PBD block 3.4µM (no result: hERG WT inh)
CN(C)c1ccc(C(CNC(=O)c2ccc(C(C)(C)C)cc2)N2CCOCC2)cc1 (centres undefined)	none (no result: hERG WT inh, PLK1 PBD block, CBFb RUNX1 block, MBNL1-CUG inh, KCNH2 3.1 block)
COc1ccc(/C=C/C(=O)c2ccc(Cl)s2)cc1O	VDR inhibitor 79.4µM, MBNL1-CUG inh inconclusive
COCCNC(=O)c1cnc2sc(N3CCC(C)CC3)nn2c1=O	none (no result: hERG WT inh, PLK1 PBD block, CBFb RUNX1 block, MBNL1-CUG inh, KCNH2 3.1 block)
COc1ccc(NC(=O)c2cc(=O)c3cc(C)cc(C)c3o2)cc1	none (no result: hERG WT inh, PLK1 PBD block, CBFb RUNX1 block, MBNL1-CUG inh, KCNH2 3.1 block)
COc1cc(/C=C2\SC(=O)N(Cc3ccc(Cl)cc3)C2=O)cc([N+](=O)[O-])c1O	PLK1 PBD block 24µM, CBFb RUNX1 block inconclusive
CCOc1ccc(NC(=S)NCC(c2cccnc2)N2CCOCC2)cc1 (centres undefined)	PLK1 PBD block 26.7µM
Cc1ccc2c(c1)c(CC(NC(=O)c1ccccc1Oc1ccccc1)C(=O)O)cn2C(=O)OCc1ccccc1 (centres undefined)	VDR inhibitor 32µM (no result: hERG WT inh, PLK1 PBD block, MBNL1-CUG inh, KCNH2 3.1 block)
CCC(=O)N(Cc1ccco1)Cc1cc2cccc(C)c2n2nnnc12	none
CCOCc1nnc(NC(=O)CSc2ccccc2)s1	PLK1 PBD block inconclusive
COC(=O)c1c(-c2cccnc2)csc1NC(=O)c1cc(C)on1	VDR inhibitor 79.4µM, PLK1 PBD block 6.7µM
CC1(C)OC(=O)N(CC(=O)Nc2cccc(C(F)(F)F)c2)C1(C)O (centres undefined)	none
O=C(Nc1nc2n(n1)C(c1ccc(F)cc1)C=C(c1ccc(Cl)cc1)N2)c1ccc([N+](=O)[O-])cc1 (centres undefined)	none (no result: hERG WT inh, PLK1 PBD block, CBFb RUNX1 block, MBNL1-CUG inh, KCNH2 3.1 block)
CC(=O)c1ccc(NS(=O)(=O)c2cc3c(cc2C)N(C)CCO3)cc1	PLK1 PBD block 24µM (no result: CBFb RUNX1 block)
CC(C)Cc1c2c([nH]c(=S)c1C#N)CCCC2	VDR inhibitor inconclusive, PLK1 PBD block 27µM
